Drawing on publication PMC10668032, “Altered binding affinity of SIX1-Q177R correlates with enhanced WNT5A and WNT pathway effector expression in Wilms tumor”, this text covers binding signal for 86 sequences.

In all, about 33,000 sequences were measured (“e-score”: median about -0.05, highest 2% from about 0.38 on). The sample as a whole holds a higher share of the highest values than the screen did.

The assay deals with T1, SIX1-Q177R homeodomain (human, UniProt Q15475 108-198, Q177R).
T1 sequence: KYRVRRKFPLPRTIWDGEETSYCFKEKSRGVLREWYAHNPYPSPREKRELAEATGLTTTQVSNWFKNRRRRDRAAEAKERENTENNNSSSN
Nature of the assay: universal protein binding microarray; Universal all-10-mer PBM (8x60K, AMADID 030236), 300 nM GST-tagged protein, Alexa Fluor 488 anti-GST; buffer, salt, pH and temperature not stated (as in Berger); high values mean tight binding. The note with it: protein: ivt; tags: N-terminal GST; dsDNA, one strand shown. Summed up:
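GST-tagged homeodomains were made by in vitro transcription/translation and quantified by anti-GST western blot against a recombinant GST standard curve. They were applied in duplicate at 300 nM final concentration to universal 'all 10-mer' protein binding microarrays (8×60K format). Binding was quantified as 8-mer E-scores with the Universal PBM Analysis Suite.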
For the sequence CGAGGCAA, the binding signal came to 0.186 ± 0.00832 E-score.
Consider ACCCTAGA, for which the binding signal is 0.176 ± 0.00214 E-score.
GCACCCTA: the binding signal came out at 0.226 ± 0.0182 E-score.
Then GCGTGTAC, with 0.4393 ± 0.000926 E-score; and ACGTGTAT, with 0.321 ± 0.0343 E-score; and ATCCACAG, with 0.185 ± 0.0127 E-score.
In the case of ACCCCAAT, the binding signal amounted to 0.266 ± 0.0184 E-score.
As for GTGTTGCA, the binding signal is 0.3853 ± 0.00118 E-score.
Take CACCACCA: the binding signal came out at 0.329 ± 0.0106 E-score.
As to ACAGGGTG, the binding signal was found to be 0.222 ± 0.00416 E-score.
On to AAACACCC, for which the binding signal amounted to 0.45 ± 0.00506 E-score.
For CGAATGAC, the binding signal was determined as 0.198 ± 0.0214 E-score.
To ACACGAGA belongs 0.352 ± 0.0163 E-score; to ACGTGTTG, 0.346 ± 0.00562 E-score.
Take CATGGTGG: the binding signal was found to be 0.192 ± 0.00214 E-score.
For the sequence CACTCCAG, the binding signal was determined as 0.225 ± 0.00445 E-score.
Take ACCCGACG: the binding signal was 0.208 ± 0.0142 E-score.
Regarding CACCAGGG, the binding signal is 0.284 ± 0.0249 E-score.
Regarding CAATACCC, the binding signal turned out to be 0.218 ± 0.00416 E-score.
On to GCTGATAC, for which the binding signal was determined as 0.243 ± 0.0143 E-score.
Turning to ATGAGACA, the binding signal is 0.159 ± 0.0072 E-score.
For the sequence ACCCTGGA, the binding signal was 0.168 ± 0.028 E-score.
For the sequence ACCTCAAC, the binding signal is 0.27 ± 0.0213 E-score.
As for CACCCGTG, the binding signal amounted to 0.3705 ± 0.00306 E-score.
Then CACCTCAG, with 0.26 ± 0.0094 E-score; and AGGGTGGG, with 0.176 ± 0.00829 E-score.
Turning to AGTTAAGA, the binding signal worked out at 0.155 ± 0.00537 E-score.
As for GAGTACCC, the binding signal was 0.173 ± 0.00951 E-score.
For the sequence CACCAGGA, the binding signal came out at 0.25 ± 0.00664 E-score.
To AACACCGA belongs 0.4686 ± 0.00331 E-score.
With ACCCTGAG, the binding signal turned out to be 0.245 ± 0.0251 E-score.
As to ATGCACCA, the binding signal was 0.165 ± 0.000877 E-score.
Turning to CCCGATCC, the binding signal stood at 0.2392 ± 0.00171 E-score.
On to CCATAACA, for which the binding signal is 0.2144 ± 0.000806 E-score.
Then TCATAACA, with 0.23 ± 0.0137 E-score; and AAGTACCC, with 0.2054 ± 0.000912 E-score.
Turning to CGGTGTAG, the binding signal worked out at 0.487 E-score.
To CGTGTTTC belongs 0.339 ± 0.0138 E-score; to GGATCCAA, 0.201 ± 0.0192 E-score; to CGGTGTTC, 0.476 ± 0.00165 E-score.
CCCGAACA: the binding signal was found to be 0.1699 ± 0.00103 E-score.
For the sequence ACCCCTAT, the binding signal turned out to be 0.172 ± 0.00706 E-score.
As for GTATCCCA, the binding signal stood at 0.252 ± 0.00467 E-score.
On to ACCCTAAG, for which the binding signal was 0.1853 ± 0.00154 E-score.
ACACGCAG: the binding signal came out at 0.391 ± 0.00589 E-score.
Regarding CACCTATA, the binding signal was 0.301 ± 0.00719 E-score.
Then CGATACCA, with 0.321 ± 0.00519 E-score; and CTAGCAAA, with 0.173 ± 0.0314 E-score.
As to CCCCGGTA, the binding signal was 0.284 ± 0.00694 E-score.
On to GAGTCACA, for which the binding signal came to 0.26 E-score.
Regarding CTAACCCC, the binding signal amounted to 0.223 ± 0.0193 E-score.
ACACGCTC: the binding signal was 0.384 ± 0.0032 E-score.
To ACACCGGT belongs 0.481 ± 0.00684 E-score; to GAGGTACA, 0.252 ± 0.0061 E-score; to ACGTGTTC, 0.3144 ± 0.00304 E-score.
On to ACCCAGCG, for which the binding signal is 0.168 ± 0.00443 E-score.
As for GGTCCACA, the binding signal is 0.17 ± 0.0089 E-score.
Regarding CACTCCTG, the binding signal stood at 0.335 ± 0.0105 E-score.
As to AACCCCAA, the binding signal came to 0.205 ± 0.00313 E-score.
On to GATACCCA, for which the binding signal is 0.3616 ± 0.000587 E-score.
To ACCCCACC belongs 0.327 ± 0.05 E-score.
Then CGGTATCA, with 0.312 ± 0.00867 E-score.
In the case of GCAATACC, the binding signal was 0.166 ± 0.00689 E-score.
With CTCAACAC, the binding signal is 0.393 ± 0.0141 E-score.
With AACACGCG, the binding signal stood at 0.36 ± 0.0195 E-score.
Then CCGGTGTC, with 0.4894 ± 0.00404 E-score; and AGTGTATC, with 0.399 ± 0.0163 E-score; and CAGTCGGG, with 0.196 ± 0.029 E-score.
AGTGTCAT: the binding signal came to 0.462 ± 0.0172 E-score.
Regarding CTAAGACA, the binding signal turned out to be 0.2225 ± 0.00145 E-score.
On to ACACCAAG, for which the binding signal turned out to be 0.455 ± 0.0109 E-score.
With AGGTATCA, the binding signal amounted to 0.324 ± 0.0386 E-score.
As for ACACGCGG, the binding signal came out at 0.402 ± 0.00628 E-score.
Take GGTGCAAC: the binding signal turned out to be 0.272 ± 0.00472 E-score.
As to CACGACCC, the binding signal was 0.32 ± 0.0093 E-score.
In the case of GGATCCCA, the binding signal turned out to be 0.235 ± 0.0247 E-score.
Regarding CAGTACCG, the binding signal turned out to be 0.185 ± 0.0235 E-score.
On to AGAGGTAT, for which the binding signal came out at 0.221 ± 0.0344 E-score.
Then GTACTCCA, with 0.178 ± 0.0308 E-score.
As to GACACTAA, the binding signal worked out at 0.369 ± 0.00967 E-score.
As to AACACGTA, the binding signal was 0.343 ± 0.0046 E-score.
Consider AGGTGACA, for which the binding signal was found to be 0.251 ± 0.0589 E-score.
For ACACAATC, the binding signal came to 0.178 ± 0.0434 E-score.
In the case of CGGAACCC, the binding signal is 0.234 ± 0.0277 E-score.
On to ACACACTG, for which the binding signal amounted to 0.248 ± 0.0191 E-score.
For the sequence CACACCAG, the binding signal was found to be 0.416 ± 0.029 E-score.
